target: T1, ELK1 (Homo sapiens, UniProt P19419 1-428); assay: DAPPL (digital affinity profiling via proximity ligation, sequencing); 10 mM Tris-HCl pH 7.5, 50 mM NaCl, 1 mM DTT, 4% glycerol, room temperature, 30 min; GST-TFs on glutathione beads, 16-mer random dsDNA library, 0.1% formaldehyde crosslink after washing; high values mean tight binding; details: protein: recombinant; tags: N-terminal GST; dsDNA, one strand shown
T1 sequence: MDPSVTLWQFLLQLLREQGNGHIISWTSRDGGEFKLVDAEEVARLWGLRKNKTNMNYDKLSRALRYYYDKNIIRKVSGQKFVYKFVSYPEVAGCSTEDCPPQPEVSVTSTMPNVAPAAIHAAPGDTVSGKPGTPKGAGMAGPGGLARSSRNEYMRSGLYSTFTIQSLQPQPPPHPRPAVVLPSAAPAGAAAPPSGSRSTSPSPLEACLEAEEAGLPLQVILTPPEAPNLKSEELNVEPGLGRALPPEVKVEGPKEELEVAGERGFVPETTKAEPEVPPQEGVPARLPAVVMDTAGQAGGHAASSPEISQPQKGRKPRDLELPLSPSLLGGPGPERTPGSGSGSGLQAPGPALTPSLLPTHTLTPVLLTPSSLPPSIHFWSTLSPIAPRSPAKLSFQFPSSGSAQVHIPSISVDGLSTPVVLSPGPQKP
Method in brief: (§1)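 Binding signal is defined as a hexamer's read frequency for one factor over its frequency for the tag-only sample. To obtain reads, GST-fused human transcription factors were expressed in yeast, captured on glutathione beads, barcoded with DNA and pooled with that sample. Pools met 200 nmole of a 16-mer random double-stranded DNA library in Tris/NaCl/DTT/glycerol buffer for 30 min at room temperature before washing, 0.1% formaldehyde crosslinking, proximity ligation (BsaI/T4 ligase, 1 h, 37 °C), PCR and Illumina NextSeq500 sequencing.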

Sequence | binding signal
TATGAG | 1.02 fold enrichment (6-mer frequency, TF over GST control)
GGCAAT | 1 fold enrichment (6-mer frequency, TF over GST control)
GACCGG | 1.11 fold enrichment (6-mer frequency, TF over GST control)
TGAAGC | 1.05 fold enrichment (6-mer frequency, TF over GST control)
AACGCA | 1.03 fold enrichment (6-mer frequency, TF over GST control)
CATAGT | 1.03 fold enrichment (6-mer frequency, TF over GST control)
AGCGTC | 1.05 fold enrichment (6-mer frequency, TF over GST control)
GTGCCT | 1.05 fold enrichment (6-mer frequency, TF over GST control)
GTACCA | 1.04 fold enrichment (6-mer frequency, TF over GST control)
ATAGGG | 1.01 fold enrichment (6-mer frequency, TF over GST control)
GCGTAT | 1.04 fold enrichment (6-mer frequency, TF over GST control)
GCCGGA | 1.17 fold enrichment (6-mer frequency, TF over GST control)
GGCTAT | 1.06 fold enrichment (6-mer frequency, TF over GST control)
GGACTT | 1.24 fold enrichment (6-mer frequency, TF over GST control)
AGTCCT | 1.06 fold enrichment (6-mer frequency, TF over GST control)
GCCCGG | 1.03 fold enrichment (6-mer frequency, TF over GST control)
CAGTTC | 1.05 fold enrichment (6-mer frequency, TF over GST control)

target: T2, GABPA (Homo sapiens, UniProt Q06546 1-454); assay: as above; details: protein: recombinant; tags: N-terminal GST; dsDNA, one strand shown
T2 sequence: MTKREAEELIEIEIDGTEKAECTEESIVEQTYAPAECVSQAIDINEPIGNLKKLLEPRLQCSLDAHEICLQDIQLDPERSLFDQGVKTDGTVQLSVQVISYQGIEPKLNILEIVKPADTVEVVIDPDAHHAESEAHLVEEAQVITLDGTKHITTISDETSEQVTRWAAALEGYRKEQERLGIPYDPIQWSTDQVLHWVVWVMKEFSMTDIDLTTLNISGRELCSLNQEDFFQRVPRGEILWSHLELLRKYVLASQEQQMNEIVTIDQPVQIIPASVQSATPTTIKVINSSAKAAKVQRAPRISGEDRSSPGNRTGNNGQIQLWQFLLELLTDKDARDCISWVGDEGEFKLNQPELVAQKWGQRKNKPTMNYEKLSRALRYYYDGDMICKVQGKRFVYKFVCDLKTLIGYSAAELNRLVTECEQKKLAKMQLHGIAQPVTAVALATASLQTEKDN
Method in brief: as §1

Sequence | binding signal
AACTGT | 1.01 fold enrichment (6-mer frequency, TF over GST control)
TATGAG | 1.03 fold enrichment (6-mer frequency, TF over GST control)
TGGTCG | 1.08 fold enrichment (6-mer frequency, TF over GST control)
GGCAAT | 1 fold enrichment (6-mer frequency, TF over GST control)
GACCGG | 1.02 fold enrichment (6-mer frequency, TF over GST control)
CATAGC | 1.02 fold enrichment (6-mer frequency, TF over GST control)
GTTGGT | 1.04 fold enrichment (6-mer frequency, TF over GST control)
CGACGG | 1.09 fold enrichment (6-mer frequency, TF over GST control)
AACGCA | 1.06 fold enrichment (6-mer frequency, TF over GST control)
AGCGTC | 1.07 fold enrichment (6-mer frequency, TF over GST control)
CTGTAG | 1.03 fold enrichment (6-mer frequency, TF over GST control)
ATAGGC | 1.01 fold enrichment (6-mer frequency, TF over GST control)
GTGCCC | 1.01 fold enrichment (6-mer frequency, TF over GST control)
ATAGGG | 1.03 fold enrichment (6-mer frequency, TF over GST control)
GCGTAT | 1 fold enrichment (6-mer frequency, TF over GST control)
TAGGCC | 1.02 fold enrichment (6-mer frequency, TF over GST control)
GGACTT | 1.16 fold enrichment (6-mer frequency, TF over GST control)

target: T3, ERG (Homo sapiens, UniProt P11308 1-479); assay: as above; details: protein: recombinant; tags: N-terminal GST; dsDNA, one strand shown
T3 sequence: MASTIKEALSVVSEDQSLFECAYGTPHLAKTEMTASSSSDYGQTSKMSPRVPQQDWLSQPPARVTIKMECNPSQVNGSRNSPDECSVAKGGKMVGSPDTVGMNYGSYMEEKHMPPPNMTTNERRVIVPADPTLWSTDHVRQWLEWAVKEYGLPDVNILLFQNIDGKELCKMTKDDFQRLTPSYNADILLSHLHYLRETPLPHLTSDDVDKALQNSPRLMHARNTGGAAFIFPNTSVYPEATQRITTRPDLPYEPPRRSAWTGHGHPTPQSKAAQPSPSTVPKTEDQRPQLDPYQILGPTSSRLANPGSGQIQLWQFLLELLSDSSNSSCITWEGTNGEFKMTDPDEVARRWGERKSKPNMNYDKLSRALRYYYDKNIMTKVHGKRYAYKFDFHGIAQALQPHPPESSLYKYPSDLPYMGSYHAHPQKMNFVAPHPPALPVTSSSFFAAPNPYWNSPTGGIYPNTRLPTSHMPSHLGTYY
Method in brief: as §1

Sequence | binding signal
GTCCGG | 1.03 fold enrichment (6-mer frequency, TF over GST control)
GACCGG | 1.31 fold enrichment (6-mer frequency, TF over GST control)
GAAACC | 1.05 fold enrichment (6-mer frequency, TF over GST control)
AGTTAC | 1 fold enrichment (6-mer frequency, TF over GST control)
AACGCA | 1.13 fold enrichment (6-mer frequency, TF over GST control)
ATCCGT | 1.04 fold enrichment (6-mer frequency, TF over GST control)
AGCGTC | 1.1 fold enrichment (6-mer frequency, TF over GST control)
CCACCG | 1.03 fold enrichment (6-mer frequency, TF over GST control)
ATAGGC | 1.01 fold enrichment (6-mer frequency, TF over GST control)
GTGCCC | 1.08 fold enrichment (6-mer frequency, TF over GST control)
GCGTAT | 1.03 fold enrichment (6-mer frequency, TF over GST control)
GCCGGA | 1.27 fold enrichment (6-mer frequency, TF over GST control)
GGCTAT | 1.07 fold enrichment (6-mer frequency, TF over GST control)

From PMC7862700, “An all-to-all approach to the identification of sequence-specific readers for epigenetic DNA modifications on cytosine”
